Experimental data: PubChem BioAssay (NCI)
About 83,000 compounds went through this panel and 20% of them were active in at least one assay; those are over-represented in the sample as a whole.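 Note: values are percent growth. 100 is the growth of untreated cells, values between 100 and 0 indicate rising inhibition; between -100 and 0 indicates cell death.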 Values without a mark were called inactive. Calls of active or inactive are those of the source. Rule for the calls: active = growth percent below 10; inactive = the rest.

Columns and labels:
Assay in all cases: NCI-60 one-dose screen, 48 h (100 = growth as untreated, 0 = no growth, -100 = all killed)
Conditions in all cases: 10 µM unless noted
DU-145 prostate = test system: DU-145 prostate
K-562 leukemia = test system: K-562 leukemia
MALME-3M melanoma = test system: MALME-3M melanoma
MDA-MB-231 breast = test system: MDA-MB-231 breast
RXF 393 renal = test system: RXF 393 renal
SF-268 CNS = test system: SF-268 CNS
SF-295 CNS = test system: SF-295 CNS
SF-539 CNS = test system: SF-539 CNS
UACC-257 melanoma = test system: UACC-257 melanoma
M14 melanoma = test system: M14 melanoma
HCT-15 colon = test system: HCT-15 colon
HT29 colon = test system: HT29 colon
SNB-75 CNS = test system: SNB-75 CNS
SNB-19 CNS = test system: SNB-19 CNS
U251 CNS = test system: U251 CNS
PC-3 prostate = test system: PC-3 prostate
SK-MEL-5 melanoma = test system: SK-MEL-5 melanoma
UACC-62 melanoma = test system: UACC-62 melanoma
LOX IMVI melanoma = test system: LOX IMVI melanoma
SK-MEL-28 melanoma = test system: SK-MEL-28 melanoma

Compound	growth (DU-145 prostate) [%]	growth (K-562 leukemia)	growth (MALME-3M melanoma) [%]	growth (MDA-MB-231 breast) [%]	growth (RXF 393 renal) [%]	growth (SF-268 CNS) [%]	growth (SF-295 CNS) [%]	growth (SF-539 CNS) [%]	growth (UACC-257 melanoma) [%]	growth (M14 melanoma) [%]	growth (HCT-15 colon) [%]	growth (HT29 colon)	growth (SNB-75 CNS) [%]	growth (SNB-19 CNS) [%]	growth (U251 CNS) [%]	growth (PC-3 prostate) [%]	growth (SK-MEL-5 melanoma) [%]	growth (UACC-62 melanoma) [%]	growth (LOX IMVI melanoma) [%]	growth (SK-MEL-28 melanoma)
CCOC(=O)[C@@H]1CCCN(S(=O)(=O)c2ccc(S(=O)(=O)N(CC)CC)c(F)c2)C1	99	37.4%	79.9	92.9	76.4	85.9	49.6	88.8	60.6	76.2	84.4	83%	90.9	69.2	82.2	84	18.8	59.4	62.2	93.4%
CC(=O)Nc1ccc(-n2cnc3cc(-c4ccc(OCCN5CCCCC5)cc4)ccc32)cc1	89.3	1.57% (active)	77.5	76.1	80.4	84.1	96.7	14.4	108	47.1	43.6	2.12% (active)	88.2	88	44	64.3	79	120	86.8	107%
O=S(=O)(NCCNc1nccc(-c2c(-c3cccc(F)c3)nc3sccn23)n1)c1ccccc1	40	23.9%	68.5	66	64.1	43.5	47.4	65.5	65.3	41.4	25.8	23.2%	71.5	55.9	44	33.1	19.1	24.9	36.3	54.3%
CCc1ccc(CNc2ccc(N3CCOCC3)c(C(=O)O)c2)cc1	105	111%	101	114	121	95.6	103	100	106	99.7	104	96.4%	99.2	107	103	106	102	102	96.8	107%
COc1ccc(C/C(C)=C(/c2ccc(OCCCN(C)C)cc2)c2ccc(OC(C)=O)cc2)cc1	89.2	3.38% (active)	79	66.8	65.6	71	27.1	72.6	73.6	50.6	19.3	4.9% (active)	74.1	82.3	61.7	79.3	69.6	51.3	47.8	2.23% (active)
CN1CCN(C(=O)[C@]23CCC(C)(C)C[C@H]2C2=CC[C@@H]4[C@@]5(C)C/C(=C/c6ccncc6)C(=O)C(C)(C)[C@@H]5CC[C@@]4(C)[C@]2(C)CC3)CC1	68.4	19%	57.7	64.2	27.6	64.4	67.1	69.3	57.5	57.4	36.3	5.24% (active)	85.2	61.2	44.8	19.5	54.3	61	40.2	74.7%
O=C(/C=C(O)/C=C/c1ccc(SC(F)(F)F)cc1)/C=C/c1ccc(SC(F)(F)F)cc1	97.2	77.6%	98.6	99.8	104	86.3	97.5	106	104	79.9	88.5	83.2%	115	90.3	66.5	81	91.4	75.9	72	100%
